PGE2 EP2 inh = inhibitors of human EP2 prostaglandin E2 receptor | C6 glioma cells expressing human EP2, cAMP TR-FRET; cells stimulated with saturating PGE2 | AID 1422 | P43116 | inhibition, % at 25 µM | actives 0.52% (n = 260,000);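 active = percent inhibition above 40 after rounding to a whole number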;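 note: rat C6 glioma host cells with rolipram phosphodiesterase inhibitor present; the protocol text gives 20 µM as final concentration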
Target sequence (P43116 whole entry, looked up): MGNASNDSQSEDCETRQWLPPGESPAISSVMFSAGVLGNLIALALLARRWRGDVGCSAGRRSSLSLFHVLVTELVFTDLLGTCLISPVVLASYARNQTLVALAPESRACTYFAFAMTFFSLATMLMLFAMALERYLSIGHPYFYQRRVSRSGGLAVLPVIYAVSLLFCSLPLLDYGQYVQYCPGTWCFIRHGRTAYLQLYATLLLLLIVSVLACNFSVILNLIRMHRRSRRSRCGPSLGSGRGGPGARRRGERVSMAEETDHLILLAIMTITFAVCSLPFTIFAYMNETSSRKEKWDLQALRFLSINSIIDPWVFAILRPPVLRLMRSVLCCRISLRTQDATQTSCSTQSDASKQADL
S1P4 agonist = activates the human S1P4 receptor | AID 1509 | actives 0.35% (n = 220,000) | O95977 | S1P4-expressing cell line, agonist reporter assay | activation, % at 4.98 µM; in the data active = activation above about 11%;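 note: 0% = DMSO vehicle and 100% = reference agonist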
EP2 mod = modulators of human EP2 prostaglandin E2 receptor. P43116. EP2-expressing cells, cAMP HTRF FRET, PGE2 co-stimulation. induction, % at 25 µM. actives 0.83% (n = 260,000). AID 940;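 active = compounds whose cAMP rise, as percent of the full-agonist control response, exceeds 60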;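 note: rat C6 glioma line stably carrying human EP2 under a CMV promoter; the protocol text gives 20 µM as final concentration; 100% = response of wells given 1 µM PGE2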
S1P3 antagonist = antagonists of human S1P3 receptor; inhibition, % at 4.98 µM; CHO S1P3 NFAT-BLA reporter, FRET fluorescence, antagonist mode; AID 485; Q99500; actives 0.27% (n = 170,000);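 active = inhibition above the plate cutoff, the mean inhibition of test wells on that plate plus 3 SD, cut at about 28% in these data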;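 note: cells challenged with S1P at its EC80 of 0.8 µM; blue over green emission ratio from cleaved BLA substrate after 4 h stimulation; 0% = S1P-stimulated wells and 100% = unstimulated DMSO-only wells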
S1P4 antagonist = human S1P4 receptor antagonism; O95977; S1P4-expressing cells, antagonist mode, reporter read-out; inhibition, % at 4.98 µM; actives 0.26% (n = 220,000); AID 1510; in the data active = inhibition above about 29%;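 note: 0% = wells stimulated with agonist and 100% = vehicle wells without agonist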
EP2 cAMP induct = EP2 receptor cAMP induction, counter-screens negative; shares compounds with EP2 mod; C6 glioma EP2 cells, cAMP HTRF induction; plus low (about EC15) PGE2 agonist; calls only at 20 µM (by protocol); actives 47% (n = 1,300); AID 1080;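 active = cAMP induction above 50% in the main assay while under 30% in all four parallel counter assays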;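 note: rat C6 glioma cells stably expressing human EP2 receptor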
Numbers without * were called inactive. An excerpt weighted towards active compounds, which were near 2% of everything screened.

`O=c1c2ccccc2nc(/C=C/c2ccccc2)n1CCc1ccccc1` gave PGE2 EP2 inh 7.3, S1P4 agonist 0.2, EP2 mod 80.1*, S1P3 antagonist -1.6, S1P4 antagonist -14.0 and EP2 cAMP induct active.
`CC1(C(=O)Nc2cnn(Cc3ccc(F)cc3)c2)CC(c2ccccc2)=NO1` (centres undefined) gave PGE2 EP2 inh 6.2 and EP2 mod -71.7.
For COc1cc(NC(=O)Nc2ccc3c(c2)OCO3)cc(OC)c1OC the results were PGE2 EP2 inh 5.9, S1P4 agonist 1.2, EP2 mod -12.9, S1P3 antagonist -2.9 and S1P4 antagonist -10.2.
CCc1nnc(NC(=O)CSc2nc3cc(C)cc(C)c3cc2CC)s1 was read as PGE2 EP2 inh 25.5 and EP2 mod 52.2.
`N/C(CCS(=O)(=O)c1ccc(Cl)cc1)=N\OC(=O)c1ccccc1C(F)(F)F` gave PGE2 EP2 inh 13.5, S1P4 agonist 0.4, EP2 mod -33.3, S1P3 antagonist -8.5 and S1P4 antagonist 7.0.
For CCN(CC)CCCN(Cc1cc2cc(C)ccc2[nH]c1=O)C(=O)Nc1ccc(F)cc1 the results were PGE2 EP2 inh 9.6 and EP2 mod -41.6.
`COc1ccc(C)cc1NC(=O)C1CC(=O)OC12CCCCC2` (centres undefined) gave PGE2 EP2 inh 10.2, S1P4 agonist 2.0, EP2 mod 65.4*, S1P3 antagonist -19.7, S1P4 antagonist 1.0 and EP2 cAMP induct inactive.
For Cc1ccc2cc(CN(CCCN3CCOCC3)C(=O)Nc3ccccc3)c(=O)[nH]c2c1 the results were PGE2 EP2 inh 7.6 and EP2 mod -15.3.
For Cc1ccc(C)c2[nH]c(=O)c(C(c3nnnn3C3CCCC3)N3CCCc4ccccc43)cc12 (centres undefined) the results were PGE2 EP2 inh 4.5 and EP2 mod 7.0.
`CCc1cc2cccc(C)c2nc1SCC(=O)N1CCOCC1` gave PGE2 EP2 inh 8.8 and EP2 mod 7.1.
Screening COc1ccc(-c2cc(C(F)(F)F)nc(N3CCCCC3)n2)cc1OC returned PGE2 EP2 inh 2.5, S1P4 agonist 0.0, EP2 mod 55.5, S1P4 antagonist -5.0 and EP2 cAMP induct active.
O=C(c1ccc(Br)o1)N(Cc1ccccc1)Cc1ccccc1 was read as S1P4 agonist 2.2, EP2 mod 54.3, S1P3 antagonist 6.5, S1P4 antagonist 5.6 and EP2 cAMP induct active.
`Cc1ccc(C)c2[nH]c(=O)c(CN(CCCO)C(=S)Nc3cccc(Cl)c3)cc12` gave PGE2 EP2 inh 10.7 and EP2 mod -71.9.
Screening CCOc1ccc(N(Cc2ccc(OC)c(OC)c2)C(=O)c2ccco2)cc1 returned PGE2 EP2 inh 5.6, S1P4 agonist 3.9, EP2 mod 0.2, S1P3 antagonist 7.1 and S1P4 antagonist -4.5.
`Cc1ccccc1Cn1c(Cc2ccccc2)nc2ccccc21` gave PGE2 EP2 inh 7.4, S1P4 agonist -4.7, EP2 mod 71.1*, S1P4 antagonist 19.0 and EP2 cAMP induct active.
`Cc1nn(CC(=O)N[C@H](Cn2nnc3ccccc32)C(C)C)c(=O)c2ccccc12` gave PGE2 EP2 inh 9.5 and EP2 mod -4.0.
Screening c1ccc(-c2noc(-c3ccccc3-c3ccccc3)n2)cc1 returned PGE2 EP2 inh 9.3, S1P4 agonist 1.0, EP2 mod 50.6, S1P4 antagonist -9.8 and EP2 cAMP induct active.
For Cc1ccc(-n2c(=O)c3c4c(sc3n3c(=S)[nH]nc23)CCC4)cc1 the results were PGE2 EP2 inh 11.6, S1P4 agonist -0.5, EP2 mod -14.8, S1P3 antagonist -2.5 and S1P4 antagonist 6.5.
`O=S(=O)(O)c1ccc2c(N=Nc3c(O)ccc4ccccc34)cccc2c1` gave PGE2 EP2 inh 40.9*, EP2 mod 75.3* and EP2 cAMP induct inactive.
For CCC(=O)Oc1ccc2c(C)cc(=O)oc2c1C(=O)c1ccccc1 the results were PGE2 EP2 inh 2.0, S1P4 agonist 1.4, EP2 mod 69.2*, S1P3 antagonist 12.8, S1P4 antagonist -18.1 and EP2 cAMP induct inactive.

Screening data deposited in PubChem by several laboratories.
